ATXN2 expr inh – inhibitors of ATXN2 expression | HEK-293 ATXN2-luciferase reporter, luminescence, 24 h | Potency, µM (series often up to 57 µM), inactives show top-dose activity change, negative = inhibition, actives largely listed as inhibitors | 360,000 tested, 0.72% active | AID 1745845; further: on the % scale 0 is the no-effect control and ±100 the full control effect; nearly all actives have a fitted effect of over 55% in size
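qHTS (up to 57 uM final) was run with 24 h compound exposure of reporter cells at 37 °C. Each well was multiplexed: SteadyGlo luminescence measured ATXN2-luciferase expression after a fluorogenic Gly-Phe-AFC viability readout (25 uM final).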
ATXN viability – cell viability loss in ATXN counter-screen; S2 cells (HEK-293 line with an ATXN2-luciferase reporter) viability, CellTiter-Fluor protease fluorescence, 24 h; Potency, µM (highest dose often 56.7 µM), actives largely listed as cytotoxic; 400,000 tested, 0.49% active; AID 651635; further: nearly all actives have a fitted effect of over 40% in size
Gal4-VP16 FLuc – counter-screen for ROR gamma inhibitors: Gal4-VP16 reporter | Potency, µM (titrated, usually from 53.6 µM), inactives show top-dose activity, negative = inhibition, actives largely listed as inhibitors | 310,000 tested, 3.5% active | Drosophila S2 Gal4-VP16 UAS-luciferase, luminescence, 20 h;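 further: Gal4-VP16 expression switched on by copper sulfate through the metallothionein promoter; on the % scale 0 is the no-effect control and ±100 the full control effect; nearly all actives have a fitted effect of over 50% in size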
TGFb inhibitor – TGF-b pathway inhibition | HepG2 CAGA-GFP TGF-b/SMAD3 reporter, GFP fluorescence, 18 h; TGF-beta stimulated, 500 pg/mL final | Potency, µM (top dose mostly 46.1 µM), for the others: top-dose activity, negative = inhibition, hits mostly inhibitors | 410,000 tested, 1.2% active; further: on the % scale 0 is the no-effect control and ±100 the full control effect; nearly all actives have a fitted effect of over 65% in size
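Using HEPG2 CAGA-GFP reporter cells at 1000 cells/well, we pinned test compounds, stimulated with recombinant TGF-beta (500 pg/mL final) and measured total well GFP after 18 h.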
RORgamma inh – inhibitors of mouse ROR gamma transcriptional activity; 310,000 tested, 5.4% active; AID 2551; Potency, µM (top dose mostly 53.6 µM), for inactives: top-dose activity change, negative = inhibition, usual class: inhibitors; P51450; Drosophila S2 Gal4-RORgamma UAS-luciferase reporter, 20 h; further: on the % scale 0 is the no-effect control and ±100 the full control effect; nearly all actives have a fitted effect of over 60% in size
Target sequence (P51450 whole entry, looked up, the tested form may be a part): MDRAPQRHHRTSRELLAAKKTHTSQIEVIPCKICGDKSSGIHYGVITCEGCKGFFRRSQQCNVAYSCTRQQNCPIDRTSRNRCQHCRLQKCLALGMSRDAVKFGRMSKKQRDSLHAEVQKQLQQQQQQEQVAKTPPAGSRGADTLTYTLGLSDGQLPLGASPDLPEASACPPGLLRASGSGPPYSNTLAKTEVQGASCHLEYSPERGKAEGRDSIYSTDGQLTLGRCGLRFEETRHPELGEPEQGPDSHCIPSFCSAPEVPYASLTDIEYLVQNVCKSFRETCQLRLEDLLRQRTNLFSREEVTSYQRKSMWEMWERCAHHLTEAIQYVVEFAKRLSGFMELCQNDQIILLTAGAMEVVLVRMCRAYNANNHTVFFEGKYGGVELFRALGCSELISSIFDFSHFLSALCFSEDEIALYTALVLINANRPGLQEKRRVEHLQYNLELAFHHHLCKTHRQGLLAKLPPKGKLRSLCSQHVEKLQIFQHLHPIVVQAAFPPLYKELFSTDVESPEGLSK
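A Gal4/UAS one-hybrid system in insect cells: metallothionein-promoter Gal4–ROR gamma fusion plus Photinus luciferase reporter. Copper sulfate 700 uM final, 20 hr ambient incubation, luminescent detection after 10 min with reagent.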
HepG2 tox – kills HepG2 cells in TGF-b inhibitor counter-screen; HepG2 CAGA-GFP viability, ATP luminescence, 18 h; AID 588856; Potency, µM (titrated, usually from 46.1 µM), for the others: top-dose activity change, negative = cytotoxicity, usual class: cytotoxic; 410,000 tested, 0.76% active
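HepG2 CAGA-GFP cells (1000/well, DMEM with 1% FBS) received compound, then TGF-beta at 500 pg/mL final, and were incubated 18 hours at 37 degrees C. Viability was read by CellTiter-Glo luminescence. Media-only wells were set as complete cell-killing and DMSO as no toxicity.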
Numbers without * were called inactive. Hits are enriched below; roughly 6.3% of the tested compounds scored in any of these assays. The call rests on the fitted dose curve; in most records, active means well fitted curve in the direction sought with a large enough effect; inconclusive means small, poorly fitted or top-dose-only effect, or another doubt; inactive means no such curve, though single readings can be large; an effect the other way counts as inactive or inconclusive. Potency means the concentration at half of the fitted maximal effect.

Screening CN(C)S(=O)(=O)c1ccc(C(=O)NCc2ccc3[nH]c4c(c3c2)CCCC4)cc1 returned ATXN2 expr inh -5.0%, ATXN viability inactive, Gal4-VP16 FLuc -2.7%, TGFb inhibitor -3.1%, RORgamma inh inconclusive and HepG2 tox -7.0%.
Screening CC(=O)Nc1nonc1-c1nc2ccccc2n1CCC(C)C returned ATXN2 expr inh -6.4%, ATXN viability inactive, Gal4-VP16 FLuc -18.0%, TGFb inhibitor -7.3%, RORgamma inh 12.6µM* and HepG2 tox -5.9%.
`O=C(CN1C(=O)S/C(=C\c2ccccc2)C1=O)NNC(=O)c1ccccc1O` gave ATXN2 expr inh -16.2%, ATXN viability inactive, Gal4-VP16 FLuc -9.5%, TGFb inhibitor -15.5%, RORgamma inh -5.2% and HepG2 tox 47.4%.
O=C(NC(=S)Nc1nc(-c2ccc(Cl)cc2)cs1)c1cccs1 was read as ATXN2 expr inh -1.5%, ATXN viability inactive, Gal4-VP16 FLuc 4.3%, TGFb inhibitor -2.4%, RORgamma inh 0.794µM* and HepG2 tox -111.3%.
`NS(=O)(=O)O` gave Gal4-VP16 FLuc -2.5% and RORgamma inh 36.4%.
For Cn1c(=O)c(=O)n(C)c2cc(NC(=O)c3cccc(F)c3)c(Cl)cc21 the results were ATXN2 expr inh -0.7%, ATXN viability inactive, TGFb inhibitor inconclusive and HepG2 tox -14.9%.
O=C(Nc1nnc(-c2ccccc2)o1)c1cc(Cl)sc1Cl was read as ATXN2 expr inh -14.2%, ATXN viability inactive, Gal4-VP16 FLuc 1.26µM*, TGFb inhibitor -14.5%, RORgamma inh 2.24µM* and HepG2 tox -12.6%.
For O=C(Nc1ccc(S(=O)(=O)N2CCOCC2)cc1)c1cccs1 the results were ATXN2 expr inh 1.0%, ATXN viability inactive, Gal4-VP16 FLuc -17.1%, TGFb inhibitor -4.0%, RORgamma inh 29.5% and HepG2 tox 0.8%.
c1ccc2oc(SCc3cn4ccccc4n3)nc2c1 was read as ATXN2 expr inh 20.3%, ATXN viability inactive, Gal4-VP16 FLuc 15.8µM*, TGFb inhibitor -27.8%, RORgamma inh 8.91µM* and HepG2 tox -35.8%.
Screening COc1ccc(O)c(C(=O)CC(=O)c2ccccc2)c1 returned Gal4-VP16 FLuc 12.6µM* and RORgamma inh 7.08µM*.
`O=C(CNC(=S)NC(=O)c1ccc(Br)o1)c1ccccc1` gave ATXN2 expr inh -4.0%, ATXN viability inactive, Gal4-VP16 FLuc inconclusive, TGFb inhibitor 23.5%, RORgamma inh 12.6µM* and HepG2 tox -28.8%.
For Cc1cc(C)c(OCC(=O)Nc2nnc(-c3ccco3)o2)c(C)c1 the results were ATXN2 expr inh 0.3%, ATXN viability inactive, Gal4-VP16 FLuc inconclusive, TGFb inhibitor 10.0%, RORgamma inh 12.6µM* and HepG2 tox 3.4%.
`C[C@@H]1C[C@@H]([C@@H](C)CC2CC(=O)NC(=O)C2)C(=O)[C@@H](C)C1` gave Gal4-VP16 FLuc -0.5% and RORgamma inh 0.224µM*.
CC(=O)Nc1ccc(NC(=O)CCCn2nc(C)c3sc4ccccc4c3c2=O)cc1 was read as ATXN2 expr inh 5.0%, ATXN viability inactive, TGFb inhibitor 8.6% and HepG2 tox 3.9%.
Cc1cccc2sc(N(Cc3cccnc3)C(=O)CCOc3ccccc3)nc12 was read as TGFb inhibitor inconclusive and HepG2 tox -31.1%.
Screening COc1ccc2c(c1)c(=O)oc1cc(OCC(=O)N3CCCC(C)C3)ccc12 (configuration not stated) returned ATXN2 expr inh -2.3%, ATXN viability inconclusive, Gal4-VP16 FLuc 10µM*, TGFb inhibitor -27.7%, RORgamma inh -28.6% and HepG2 tox -2.4%.
`CNC(=S)Nc1ccccc1-c1ccccc1` gave ATXN2 expr inh -8.5%, ATXN viability inactive, Gal4-VP16 FLuc inconclusive, TGFb inhibitor -0.3%, RORgamma inh 11.2µM* and HepG2 tox -1.6%.
